# From PubChem BioAssay (NCATS)
# Results filed as inconclusive are left out. Activity calls are given as the source filed them. Unless noted, calls follow the shape of the dose curve; as a rule, active = well fitted curve in the direction sought with a large enough effect; inconclusive = small, poorly fitted or top-dose-only effect, or another doubt; inactive = no such curve, though single readings can be large; an effect the other way counts as inactive or inconclusive.
# Columns and labels:
# [1] = biological target: Lysosomal acid glucosylceramidase (Homo sapiens) (UniProt P04062); test: Glucocerebrosidase-p2 (AID 348; in the data active = potency below about 10 µM; also: potency is read from the fitted curve at half-maximal effect); conditions: purified GBA, blue fluorogenic substrate, 40 min
# Sequence of Lysosomal acid glucosylceramidase (Homo sapiens) (P04062 whole entry, looked up): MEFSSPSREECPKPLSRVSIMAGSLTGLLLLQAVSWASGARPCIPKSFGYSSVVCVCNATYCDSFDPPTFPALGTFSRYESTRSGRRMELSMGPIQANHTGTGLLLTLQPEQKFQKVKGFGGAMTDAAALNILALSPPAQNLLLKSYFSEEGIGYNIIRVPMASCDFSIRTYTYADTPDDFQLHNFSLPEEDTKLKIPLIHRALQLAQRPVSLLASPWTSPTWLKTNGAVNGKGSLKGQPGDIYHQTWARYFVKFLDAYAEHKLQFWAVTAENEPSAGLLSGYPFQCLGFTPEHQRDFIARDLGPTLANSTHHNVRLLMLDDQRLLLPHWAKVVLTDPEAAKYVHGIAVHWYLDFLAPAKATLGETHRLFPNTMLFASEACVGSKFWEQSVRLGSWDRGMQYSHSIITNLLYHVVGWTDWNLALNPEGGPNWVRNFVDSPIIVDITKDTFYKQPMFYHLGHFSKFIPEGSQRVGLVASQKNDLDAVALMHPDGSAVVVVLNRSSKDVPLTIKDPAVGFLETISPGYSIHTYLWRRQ
# Method in brief: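 Compounds titrated from 0.6 nM upwards against 0.2 nM enzyme in pH 5.9 citric acid/KH2PO4, taurocholate, tween-20; blue fluorogenic substrate 80 uM, 40 min room temperature, stopped and read Ex 365/Em 440 for AC50.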
# [2] = AP1 Signaling Pathway (AID 357; active = well fitted curve in either direction with a large enough effect, not every such curve was filed as active;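 also: ME-180 reporter cells stimulated with EGF at its EC50 level; % is scaled to controls: 0 for no effect and ±100 for the full control effect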); conditions: ME-180 AP-1-bla reporter, EGF-induced, beta-lactamase ratio, 5 h; at 7.69 µM (top of the series) unless noted
# Method in brief: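 Modulation of EGF-driven AP-1 transcription was assessed with a beta-lactamase reporter in ME-180 cells. Compound and EC50 EGF were co-incubated 5 hours at 37 °C before 2.5-hour CCF4 loading at room temperature and dual-emission reading.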
# [3] = NFAT Signaling Pathway (AID 444; active = well fitted curve in either direction with a large enough effect, not every such curve was filed as active;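 also: carbachol stimulus at about its EC50 of 1 µM final; % is scaled to controls: 0 for no effect and ±100 for the full control effect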); conditions: Jurkat NFAT-bla M1, carbachol, beta-lactamase ratio, 5 h; at 7.69 µM (top of the series) unless noted
# Method in brief: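 Read-out: CCF4 FRET ratio (460 nm/530 nm) after 1 h RT dye loading, used for %activity and AC50 from titration series. Cells: Jurkat NFAT-β-lactamase/M1 line, treated with compound plus 1 uM carbachol for 5 h, 37 °C.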
# [4] = biological target: Glucocorticoid receptor (Homo sapiens) (UniProt P04150); test: GR-GFP Redistribution (AID 450;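 active = compounds whose dose series gives a full or clear partial fitted curve of increased nuclear translocation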; also: potency is read from the fitted curve at half-maximal effect); conditions: U2OS GR-GFP nuclear translocation, laser cytometry, 2 h
# Sequence of Glucocorticoid receptor (Homo sapiens) (P04150 whole entry, looked up, the tested form may be a part): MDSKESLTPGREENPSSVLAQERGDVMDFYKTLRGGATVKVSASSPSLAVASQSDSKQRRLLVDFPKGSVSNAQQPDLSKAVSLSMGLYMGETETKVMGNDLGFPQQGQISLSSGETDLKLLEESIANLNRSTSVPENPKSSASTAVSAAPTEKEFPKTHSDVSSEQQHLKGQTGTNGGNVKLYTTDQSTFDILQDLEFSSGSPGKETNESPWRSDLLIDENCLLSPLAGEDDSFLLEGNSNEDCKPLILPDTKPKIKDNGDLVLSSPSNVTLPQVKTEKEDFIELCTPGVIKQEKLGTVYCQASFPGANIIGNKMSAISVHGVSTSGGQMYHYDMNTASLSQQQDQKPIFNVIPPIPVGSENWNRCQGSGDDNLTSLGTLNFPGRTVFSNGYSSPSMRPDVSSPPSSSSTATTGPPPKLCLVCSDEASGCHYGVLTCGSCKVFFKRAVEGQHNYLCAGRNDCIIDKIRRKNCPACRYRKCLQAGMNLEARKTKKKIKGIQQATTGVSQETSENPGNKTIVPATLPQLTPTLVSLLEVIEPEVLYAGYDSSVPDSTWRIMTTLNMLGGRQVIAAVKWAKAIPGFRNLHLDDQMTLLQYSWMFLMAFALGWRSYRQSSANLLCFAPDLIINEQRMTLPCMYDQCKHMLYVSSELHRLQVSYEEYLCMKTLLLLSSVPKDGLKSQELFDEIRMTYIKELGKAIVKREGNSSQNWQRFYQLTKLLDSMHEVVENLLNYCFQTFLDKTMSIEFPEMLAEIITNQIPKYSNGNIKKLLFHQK
# [5] = biological target: Glucocorticoid receptor (Homo sapiens) (UniProt P04150); test: GR-EFC Redistribution (AID 451; calls by dose curve; also: potency is read from the fitted curve at half-maximal effect); conditions: CHO-K1 GR-EFC translocation, beta-gal luminescence, 2 h
# Method in brief: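 Translocation of GR-ED fusion to nuclear EA restores b-gal, read by luminescence after 1 h room-temperature detection. Engineered CHO-K1 biosensor cells, 1,000/well, exposed 2 h at 37 C to titrations up to 46 uM final.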
# [6] = biological target: Mitogen-activated protein kinase 10 (Mus musculus) (UniProt Q61831); test: JNK3 AlphaScreen Assay (AID 530; active = well fitted curve in either direction with a large enough effect, not every such curve was filed as active;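 also: kinase came from lysate of stimulated human HepG2 cells; signal reports phosphorylation of biotinylated GST-cJun 1-79 at Ser73 with 10 µM ATP; % is scaled to controls: 0 for no effect and ±100 for the full control effect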); conditions: JNK3 lysate, c-Jun phosphorylation; series mostly up to 57.1 µM
# Method in brief: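 Room-temperature AlphaScreen kinase assay; pre-activated HepG2 lysate as JNK3 source, biotin-GST-cJun(1-79) substrate, 10 uM ATP, compound 15 min preincubation.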
# [7] = biological target: 3',5'-cyclic-AMP phosphodiesterase 4B (Homo sapiens) (UniProt Q07343); test: qHTS Assay for Inhibitors of PDE-IV (AID 607; active = well fitted activation curve with a large enough effect in the main read-out, with a control signal flat, not every such curve was filed as active; also: % of control where 0% means no effect); conditions: HEK293 ACTOne CNG channel cells, membrane potential fluorescence; series mostly up to 22.9 µM
# Sequence of 3',5'-cyclic-AMP phosphodiesterase 4B (Homo sapiens) (Q07343 whole entry, looked up): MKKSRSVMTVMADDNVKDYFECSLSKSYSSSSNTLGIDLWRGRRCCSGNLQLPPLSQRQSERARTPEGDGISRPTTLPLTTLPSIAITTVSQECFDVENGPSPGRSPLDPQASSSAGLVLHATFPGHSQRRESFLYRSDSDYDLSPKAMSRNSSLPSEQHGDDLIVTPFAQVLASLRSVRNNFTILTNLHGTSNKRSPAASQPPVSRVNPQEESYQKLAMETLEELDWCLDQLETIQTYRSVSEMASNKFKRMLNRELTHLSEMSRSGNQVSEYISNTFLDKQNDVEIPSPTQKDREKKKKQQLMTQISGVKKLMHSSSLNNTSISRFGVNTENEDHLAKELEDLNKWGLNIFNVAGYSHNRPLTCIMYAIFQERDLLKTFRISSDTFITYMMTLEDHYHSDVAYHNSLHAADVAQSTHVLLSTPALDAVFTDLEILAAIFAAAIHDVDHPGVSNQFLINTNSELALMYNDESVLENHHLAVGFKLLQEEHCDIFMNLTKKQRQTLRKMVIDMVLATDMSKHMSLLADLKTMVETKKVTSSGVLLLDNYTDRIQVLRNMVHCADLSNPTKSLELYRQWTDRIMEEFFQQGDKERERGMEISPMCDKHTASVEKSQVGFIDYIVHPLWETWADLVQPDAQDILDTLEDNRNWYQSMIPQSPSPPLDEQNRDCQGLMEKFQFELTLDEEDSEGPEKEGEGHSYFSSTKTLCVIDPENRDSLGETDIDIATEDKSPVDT
# Method in brief: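 Live HEK293 cells with a modified cyclic nucleotide-gated (CNG) channel report intracellular cAMP via membrane-potential dye fluorescence (ex 535/em 590 nm). Endogenous PDE-IV was targeted. Compounds were tested at up to 22.9 uM final; RO 20-1724 100 uM served as control.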
# [8] = biological target: Cytochrome P450 3A4 (Homo sapiens) (UniProt P08684); test: qHTS Assay for Activators of Cytochrome P450 3A4 (AID 885); conditions: recombinant CYP3A4, Luciferin-PPXE luminescence, 60 min; series mostly up to 57.1 µM; also: nearly all actives have a fitted effect of over 65% in size
# Sequence of Cytochrome P450 3A4 (Homo sapiens) (P08684 whole entry, looked up): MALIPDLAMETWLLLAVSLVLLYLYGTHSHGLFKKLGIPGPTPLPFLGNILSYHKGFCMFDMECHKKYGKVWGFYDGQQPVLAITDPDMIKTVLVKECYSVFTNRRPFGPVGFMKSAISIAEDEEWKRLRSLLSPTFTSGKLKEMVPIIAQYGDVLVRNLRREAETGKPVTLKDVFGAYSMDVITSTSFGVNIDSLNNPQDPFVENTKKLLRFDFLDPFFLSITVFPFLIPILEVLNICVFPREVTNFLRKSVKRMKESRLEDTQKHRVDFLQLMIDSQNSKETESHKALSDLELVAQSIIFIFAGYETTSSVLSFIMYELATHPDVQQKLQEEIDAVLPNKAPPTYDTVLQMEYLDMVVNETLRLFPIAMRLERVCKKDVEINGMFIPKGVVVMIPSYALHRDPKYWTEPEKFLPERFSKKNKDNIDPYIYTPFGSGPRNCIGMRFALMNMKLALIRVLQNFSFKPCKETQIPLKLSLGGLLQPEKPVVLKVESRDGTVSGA
# Method in brief: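 Quantitative HTS format: compounds preincubated with 20nM human CYP3A4 and Luciferin-PPXE substrate at KM, reaction started by NADPH regeneration, stopped after 60 min, luciferase luminescence read 20 min later.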
# [9] = qHTS Assay for Lipid Storage Modulators (AID 1519; calls by dose curve); conditions: Drosophila S3 cells, BODIPY lipid droplet/cell ratio, laser cytometry, cells loaded with oleic acid; for activity change, negative = inhibition: at 57.5 µM (top of the series)
# Method in brief: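 Cells seeded at 5,000 per well were treated with compounds over a concentration series and loaded with oleic acid (400 uM, as added). Lipid droplet fluorescence (488 nm excitation, 500-530 nm channel) was read by laser-scanning cytometry and normalized to 20 uM Triacsin C.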
# [10] = biological target: Ubiquitin carboxyl-terminal hydrolase 1 (Homo sapiens) (UniProt O94782); test: Inhibitors of USP1/UAF1: Pilot qHTS (AID 504865); conditions: purified USP1/UAF1, Ub-rhodamine cleavage fluorescence; series mostly up to 54.9 µM;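 also: rhodamine fluorescence freed from ubiquitin-rhodamine substrate followed over time; top concentration of the series differs between compounds; % is scaled to controls: 0 for no effect and ±100 for the full control effect; nearly all actives have a fitted effect of over 35% in size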
# Sequence of Ubiquitin carboxyl-terminal hydrolase 1 (Homo sapiens) (O94782 whole entry, looked up): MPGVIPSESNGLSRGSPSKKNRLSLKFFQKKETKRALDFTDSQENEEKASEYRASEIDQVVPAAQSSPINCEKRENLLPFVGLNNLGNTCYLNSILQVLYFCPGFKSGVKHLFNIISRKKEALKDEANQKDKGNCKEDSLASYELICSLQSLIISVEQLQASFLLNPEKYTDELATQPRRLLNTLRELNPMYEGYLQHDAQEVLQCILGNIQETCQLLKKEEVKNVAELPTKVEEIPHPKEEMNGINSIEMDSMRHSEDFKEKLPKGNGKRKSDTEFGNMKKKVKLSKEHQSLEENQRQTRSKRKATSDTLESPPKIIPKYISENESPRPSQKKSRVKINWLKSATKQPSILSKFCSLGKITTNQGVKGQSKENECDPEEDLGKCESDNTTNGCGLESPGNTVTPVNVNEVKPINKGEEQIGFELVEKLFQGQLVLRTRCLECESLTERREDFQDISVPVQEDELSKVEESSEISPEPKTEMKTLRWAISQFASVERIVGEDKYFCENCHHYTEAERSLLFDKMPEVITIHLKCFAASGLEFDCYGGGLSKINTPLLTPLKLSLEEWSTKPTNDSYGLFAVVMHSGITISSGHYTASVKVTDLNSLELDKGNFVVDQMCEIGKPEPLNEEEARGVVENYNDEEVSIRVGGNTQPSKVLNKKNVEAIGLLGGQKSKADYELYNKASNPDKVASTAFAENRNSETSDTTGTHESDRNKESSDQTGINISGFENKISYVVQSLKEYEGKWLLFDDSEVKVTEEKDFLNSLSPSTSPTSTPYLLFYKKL
# Method in brief: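 USP1/UAF1 complex (1nM) preincubated with compound 15 min at room temperature, then Ub-Rho substrate (150nM final) added. Fluorescence read kinetically at 480/540 nm, 6 reads every 60 seconds. Buffer: 50mM HEPES pH 7.8, 0.5mM EDTA, 0.1 mg/ml BSA, 1mM TCEP, 0.01% Tween-20.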
# [11] = biological target: Cytochrome P450 3A4 (Homo sapiens) (UniProt P08684); test: qHTS Assay for Inhibitors and Substrates of Cytochrome P450 3A4 (AID 884); conditions: recombinant CYP3A4, Luciferin-PPXE luminescence; series mostly up to 57.1 µM; also: nearly all actives have a fitted effect of over 50% in size; also: potency is read from the fitted curve at half-maximal effect
# Method in brief: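 20 nM human CYP3A4 with 25 uM Luciferin-PPXE (at KM) in 200 mM KPO4, preincubated 10 min with compound; NADPH regeneration started a 60 min RT reaction. Luciferin detected by luminescence, normalized to 57 uM ketoconazole as full inhibition.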
# [12] = Confirmation and Secondary Assay for Modulators of Hemoglobin Beta Chain Splicing at IVS2 654 locus (AID 910); conditions: HeLa EGFP-654 splicing reporter, GFP fluorescence, 48 h; series mostly up to 38.3 µM;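 also: HeLa cells stably carrying EGFP split by mutant beta-globin IVS2-654 intron; per-well total GFP intensity by laser scanning cytometry after 2-day treatment; % of control where 0% means no effect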
# Method in brief: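 Readout: per-well total peak green fluorescence (488 nm ex, 500–520 nm em) from objects 5–250 µm, reflecting correct splicing of an EGFP-654 reporter. Compounds were applied for 2 days at 37 °C to overnight-plated HeLa EGFP-654 cells; controls were DMSO and 500 nM IVS2-654 PNA.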
# [13] = Confirmation and Secondary Assay for Modulators of Hemoglobin Beta Chain Splicing at IVS2 705 locus (AID 930); conditions: HeLa EGFP-705 splicing reporter, GFP fluorescence, 48 h; series mostly up to 38.3 µM;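 also: HeLa cells stably expressing the EGFP-705 splicing reporter; GFP fluorescence per well restored by corrected splicing of the IVS2-705 intron in EGFP; % of control where 0% means no effect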
# Method in brief: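 Splice-correction reporter: EGFP cDNA split by beta-globin intron 2 bearing the 705 mutation, stably in HeLa. Compound incubation 2 days, 37C; fluorescent objects 5-250 µm summed per well.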
# [14] = biological target: ATP-dependent 6-phosphofructokinase (Trypanosoma brucei brucei) (UniProt O15648); test: qHTS Assay to Find Inhibitors of T. brucei phosphofructokinase: hit validation (AID 492961);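 also: luminescence reports ADP formed as PFK phosphorylates fructose-6-phosphate with ATP; % is scaled to controls: 0 for no effect and ±100 for the full control effect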; conditions: T. brucei PFK, ADP-Glo luminescence; series mostly up to 24.3 µM
# Sequence of ATP-dependent 6-phosphofructokinase (Trypanosoma brucei brucei) (O15648 whole entry, looked up): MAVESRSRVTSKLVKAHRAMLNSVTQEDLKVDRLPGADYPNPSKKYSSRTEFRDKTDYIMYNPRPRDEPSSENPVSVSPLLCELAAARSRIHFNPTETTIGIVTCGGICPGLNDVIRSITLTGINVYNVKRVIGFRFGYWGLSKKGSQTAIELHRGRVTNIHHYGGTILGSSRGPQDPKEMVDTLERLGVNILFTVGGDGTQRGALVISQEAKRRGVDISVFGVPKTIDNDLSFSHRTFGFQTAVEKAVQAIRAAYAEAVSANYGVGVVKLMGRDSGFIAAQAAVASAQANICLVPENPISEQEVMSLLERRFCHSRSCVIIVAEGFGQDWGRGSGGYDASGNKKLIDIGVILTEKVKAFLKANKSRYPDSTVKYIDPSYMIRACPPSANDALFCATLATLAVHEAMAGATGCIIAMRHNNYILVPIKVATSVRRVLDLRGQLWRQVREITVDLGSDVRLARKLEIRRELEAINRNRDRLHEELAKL
# Method in brief: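 ADP-Glo luminescence read-out of ADP formed by 1.25 nM PFK from 0.1 mM ATP and 0.5 mM F6P (TEA pH 8.0, 45 min, RT). Compounds titrated; activity normalized to no-enzyme and full-enzyme controls.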
# [15] = qHTS profiling for inhibitors of Plasmodium falciparum proliferation (AID 504749);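 also: 0% = DMSO vehicle and full inhibition = artemisinin control; nearly all actives have a fitted effect of over 60% in size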; conditions: P. falciparum in erythrocytes, SYBR Green DNA, 72 h, at 28.7 µM (top of the series)
# Method in brief: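 Three-day growth assay of blood-stage parasites in erythrocytes (0.3% parasitemia, 2.5% hematocrit) at 37 C, 5% CO2, quantified by SYBR Green DNA staining after overnight detergent lysis.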
# [16] = qHTS Assay for Identification of Small Molecule Agonists for Hypoxia Response Element Signaling Pathway (AID 914; active = well fitted activation curve with a large enough effect in the signal ratio, with a control signal flat, not every such curve was filed as active; the % refers to the signal ratio; also: potency is read from the fitted curve at half-maximal effect); conditions: ME-180 HRE-bla reporter, beta-lactamase ratio, CoCl2, 17 h; activation: stronger effect = higher value
# Method in brief: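 Cells were plated overnight, pin-dosed with compound in a titration series, co-stimulated with EC50 CoCl2 and incubated 17 hours at 37 degrees Celsius. CCF4 substrate was then loaded, and AC50 values came from the 460nm/530nm ratio.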
# [17] = biological target: Cytochrome P450 1A2 (Homo sapiens) (UniProt P05177); test: p450-cyp1a2 (AID 410; calls by dose curve; also: potency is read from the fitted curve at half-maximal effect); conditions: recombinant CYP1A2, luciferin-ME demethylation, luminescence; series mostly up to 57 µM
# Sequence of Cytochrome P450 1A2 (Homo sapiens) (P05177 whole entry, looked up): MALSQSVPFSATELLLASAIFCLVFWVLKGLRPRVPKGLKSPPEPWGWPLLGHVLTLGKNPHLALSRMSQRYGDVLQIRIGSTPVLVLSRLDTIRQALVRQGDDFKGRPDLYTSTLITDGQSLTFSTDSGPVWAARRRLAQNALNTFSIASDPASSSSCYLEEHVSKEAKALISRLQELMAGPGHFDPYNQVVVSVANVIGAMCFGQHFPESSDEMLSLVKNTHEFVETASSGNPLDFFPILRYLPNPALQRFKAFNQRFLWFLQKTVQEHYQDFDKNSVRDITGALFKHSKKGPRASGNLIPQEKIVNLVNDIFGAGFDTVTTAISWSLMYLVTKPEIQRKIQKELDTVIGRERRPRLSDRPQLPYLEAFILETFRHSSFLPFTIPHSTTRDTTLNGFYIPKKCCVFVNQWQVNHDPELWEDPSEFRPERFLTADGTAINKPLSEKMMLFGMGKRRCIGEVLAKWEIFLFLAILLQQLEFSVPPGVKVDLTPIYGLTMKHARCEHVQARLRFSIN
# Method in brief: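 Human CYP1A2 (20nM) demethylated Luciferin-ME at its Km (100uM) in 100mM KPO4. After 10 min compound preincubation, NADPH regeneration ran the reaction 60 min at room temperature. Luciferin was read by luminescence, normalized to 57 uM furafylline.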
# [18] = Stat Signaling Pathway (AID 446; active = well fitted curve in either direction with a large enough effect, not every such curve was filed as active); conditions: ME-180 (cervical carcinoma) SIE beta-lactamase reporter, IL-6 stimulated, 5 h; at 7.69 µM (top of the series) unless noted
# Method in brief: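 IL-6/STAT signaling read in ME-180 cells via an SIE beta-lactamase reporter. Stimulus was 40 pM IL-6 (its AC50) for 5 hrs, so both activation and inhibition register.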
# [19] = biological target: Cytochrome P450 2C19 (Homo sapiens) (UniProt P33261); test: qHTS Assay for Inhibitors and Substrates of Cytochrome P450 2C19 (AID 899); conditions: recombinant CYP2C19, luciferin-H EGE luminescence; series mostly up to 57.1 µM; also: potency is read from the fitted curve at half-maximal effect; nearly all actives have a fitted effect of over 60% in size
# Sequence of Cytochrome P450 2C19 (Homo sapiens) (P33261 whole entry, looked up): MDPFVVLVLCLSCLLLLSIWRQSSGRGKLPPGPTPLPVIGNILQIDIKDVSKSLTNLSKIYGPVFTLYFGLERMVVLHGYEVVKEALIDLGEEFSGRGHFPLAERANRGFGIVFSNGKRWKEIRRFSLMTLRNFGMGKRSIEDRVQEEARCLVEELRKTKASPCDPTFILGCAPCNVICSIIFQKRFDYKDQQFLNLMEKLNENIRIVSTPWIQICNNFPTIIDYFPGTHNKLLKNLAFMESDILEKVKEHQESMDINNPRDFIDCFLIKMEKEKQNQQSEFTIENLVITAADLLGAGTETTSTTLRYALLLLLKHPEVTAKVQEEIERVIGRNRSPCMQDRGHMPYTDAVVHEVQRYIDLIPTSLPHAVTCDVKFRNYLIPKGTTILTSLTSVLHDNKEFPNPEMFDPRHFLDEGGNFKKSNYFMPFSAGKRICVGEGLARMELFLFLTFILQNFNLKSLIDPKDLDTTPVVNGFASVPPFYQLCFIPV
# Method in brief: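 Luminescence readout of luciferin formed from 10uM Luciferin-H EGE (KM level) by 5 nM CYP2C19 in 50mM KPO4. 60 min NADPH-driven reaction at 37C after 10 min compound preincubation; data scaled to 57uM ketoconazole inhibition.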
# [20] = measured here: cell count channel max response
# [21] = measured here: lipid channel max response
smiles,measurement,setting,value
Cc1nc2cnc(Nc3ccccc3)nc2n(C[C@H]2CCCO2)c1=O,Potency,[1],> 11.4 µM (inactive)
same,"activity change, negative = inhibition",[2],-11% (inactive)
same,"activity change, negative = inhibition",[3],9.56% (inactive)
same,Potency,[4],> 9.22 µM (inactive)
same,Potency,[5],> 46 µM (inactive)
same,Potency,[6],inactive
same,Potency,[7],inactive
same,Potency,[8],inactive
same,"activity change, negative = inhibition",[9],-5.71% (inactive)
same,max response,[9]; [20],-3%
same,max response,[9]; [21],-12.3%
same,Potency,[10],inactive
C[N+](C)(C)CC(O)CC(=O)O (stereo not given),Potency,[11],inactive
same,Potency,[12],inactive
same,outcome,[13],inactive
same,"activity change, negative = inhibition",[9],3.18% (inactive)
same,max response,[9]; [20],12.3%
same,max response,[9]; [21],21.4%
same,outcome,[14],inactive
same,Potency,[10],inactive
same,"activity, negative = inhibition",[15]; parasite line A,14.7% (inactive)
same,"activity, negative = inhibition",[15]; parasite line B,11.5% (inactive)
CN1CCN(c2ncc3nc(-c4ccccc4)c(=O)n(C4CC4)c3n2)CC1,Potency,[1],> 11.4 µM (inactive)
same,"activity change, negative = inhibition",[3],30% (inactive)
same,Potency,[4],> 9.22 µM (inactive)
same,Potency,[5],> 46 µM (inactive)
same,Potency,[6],inactive
same,Potency,[7],inactive
same,Potency,[16],3.98 µM (active)
same,"activity change, negative = inhibition",[9],4.04% (inactive)
same,max response,[9]; [20],24.3%
same,max response,[9]; [21],27.3%
same,Potency,[10],inactive
COc1ccccc1-c1ccc2ncnc(NCc3ccccc3)c2c1,Potency,[1],> 11.4 µM (inactive)
same,"activity change, negative = inhibition",[2],-25.6% (inactive)
same,Potency,[17],2 µM (active)
same,"activity change, negative = inhibition",[3],0.253% (inactive)
same,"activity, negative = inhibition",[18],-8.43% (inactive)
same,Potency,[4],> 46 µM (inactive)
same,Potency,[5],> 46 µM (inactive)
same,Potency,[6],inactive
same,Potency,[8],inactive
same,Potency,[19],3.98 µM (active)
same,"activity change, negative = inhibition",[9],-15.2% (inactive)
same,max response,[9]; [20],-12.6%
same,max response,[9]; [21],-27.8%
same,Potency,[10],inactive
COCCn1c(=O)c(C)nc2cnc(Nc3ccccc3)nc21,Potency,[1],> 11.4 µM (inactive)
same,"activity change, negative = inhibition",[2],-18.1% (inactive)
same,"activity change, negative = inhibition",[3],15.1% (inactive)
same,"activity, negative = inhibition",[18],3.38% (inactive)
same,Potency,[4],> 9.22 µM (inactive)
same,Potency,[5],> 46 µM (inactive)
same,Potency,[6],inactive
same,Potency,[7],inactive
same,"activity change, negative = inhibition",[9],-1.55% (inactive)
same,max response,[9]; [20],-5.32%
same,max response,[9]; [21],-10.4%
same,Potency,[10],inactive
COc1ccccc1CNc1ncnc2ccc(-c3cccc(C#N)c3)cc12,Potency,[1],> 11.4 µM (inactive)
same,Potency,[17],0.251 µM (active)
same,"activity change, negative = inhibition",[3],-8.04% (inactive)
same,"activity, negative = inhibition",[18],-17.5% (inactive)
same,Potency,[4],> 46 µM (inactive)
same,Potency,[5],> 46 µM (inactive)
same,Potency,[6],inactive
same,Potency,[11],7.94 µM (active)
same,Potency,[8],inactive
same,Potency,[19],5.01 µM (active)
same,"activity change, negative = inhibition",[9],-12.8% (inactive)
same,max response,[9]; [20],-3.32%
same,max response,[9]; [21],-14.8%
same,Potency,[10],inactive
CC(C)(S)[C@H](N)C(=O)O,Potency,[1],> 11.4 µM (inactive)
same,"activity change, negative = inhibition",[2],1.59% (inactive)
same,"activity change, negative = inhibition",[3],8.46% (inactive)
same,Potency,[4],> 46 µM (inactive)
same,Potency,[5],> 9.22 µM (inactive)
same,"activity change, negative = inhibition",[6],1.55% [at 11.4 µM] (inactive)
same,Potency,[7],inactive
same,Potency,[12],inactive
same,outcome,[13],inactive
same,"activity change, negative = inhibition",[9],4.84% (inactive)
same,max response,[9]; [20],10.4%
same,max response,[9]; [21],19.3%
